Assay results taken from PubChem BioAssay (NCI).
The panel holds about 83,000 compounds, 20% with a hit somewhere; the sample as a whole holds those more often.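 In brief: 96-well plates, 48 h treatment, single concentration, percent growth endpoint.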 A number with no mark means an inactive call. Calls of active or inactive are those of the source. How the source made its calls: active means growth percent below 10; inactive means the rest.

Legend:
Assay in all cases: NCI-60 one-dose screen, 48 h (100 = growth as untreated, 0 = no growth, -100 = all killed)
Settings in all cases: 10 µM unless noted
HCT-15 colon = tested on: HCT-15 colon
HT29 colon = tested on: HT29 colon
SNB-75 CNS = tested on: SNB-75 CNS
SNB-19 CNS = tested on: SNB-19 CNS
U251 CNS = tested on: U251 CNS
PC-3 prostate = tested on: PC-3 prostate
SK-MEL-5 melanoma = tested on: SK-MEL-5 melanoma
UACC-62 melanoma = tested on: UACC-62 melanoma
LOX IMVI melanoma = tested on: LOX IMVI melanoma
SK-MEL-28 melanoma = tested on: SK-MEL-28 melanoma

COc1ccc(OC)c(/C=N/Nc2ncnc3c2c(C)nn3C)c1
growth (HCT-15 colon): 100% | growth (HT29 colon): 88.3% | growth (SNB-75 CNS): 104% | growth (SNB-19 CNS): 98.3% | growth (U251 CNS): 96.6% | growth (PC-3 prostate): 99.6% | growth (SK-MEL-5 melanoma): 98% | growth (UACC-62 melanoma): 93.5% | growth (LOX IMVI melanoma): 99.5% | growth (SK-MEL-28 melanoma): 98.8%

O=C(O)c1cn(C2CC2)c2cc(N3CCN(Cc4ccc5ccccc5c4O)CC3)c(F)cc2c1=O
growth (HCT-15 colon): 9.69% (active) | growth (HT29 colon): -32.4% (active) | growth (SNB-75 CNS): -14.4% (active) | growth (SNB-19 CNS): 78.3% | growth (U251 CNS): 45.8% | growth (PC-3 prostate): 39.3% | growth (SK-MEL-5 melanoma): 61.6% | growth (UACC-62 melanoma): 38.8% | growth (LOX IMVI melanoma): 40.1% | growth (SK-MEL-28 melanoma): 38.6%

CCC(C)(C)C(=O)O[C@H]1C[C@@H](C)C=C2C=C[C@H](C)[C@H](CC[C@@H]3CC(SCCN)CC(=O)O3)[C@H]21 (stereo not given in full)
growth (HCT-15 colon): 100% | growth (HT29 colon): 75% | growth (SNB-75 CNS): 95.5% | growth (SNB-19 CNS): 93% | growth (U251 CNS): 87.5% | growth (PC-3 prostate): 44.3% | growth (SK-MEL-5 melanoma): 89.4% | growth (UACC-62 melanoma): 84.3% | growth (LOX IMVI melanoma): 75.8% | growth (SK-MEL-28 melanoma): 102%

CCOC(=O)c1cc2c(n1Cc1cc(OC)c(OC)c(OC)c1)-c1nc(N)sc1CCC2
growth (HCT-15 colon): 35.9% | growth (HT29 colon): 19.3% | growth (SNB-75 CNS): 60.3% | growth (SNB-19 CNS): 61.3% | growth (U251 CNS): 38.9% | growth (PC-3 prostate): 26.3% | growth (SK-MEL-5 melanoma): 19.6% | growth (UACC-62 melanoma): 35.5% | growth (LOX IMVI melanoma): 48.5% | growth (SK-MEL-28 melanoma): 69.4%

COC(=O)/C=C1/SC(=Nc2ccc(C(F)(F)F)cc2)N(CCc2c[nH]c3ccc(O)cc23)C1=O
growth (HCT-15 colon): 3.12% (active) | growth (HT29 colon): -49.9% (active) | growth (SNB-75 CNS): -3.46% (active) | growth (SNB-19 CNS): -2.49% (active) | growth (U251 CNS): -37.7% (active) | growth (PC-3 prostate): -33.8% (active) | growth (SK-MEL-5 melanoma): -61.9% (active) | growth (UACC-62 melanoma): -53.6% (active) | growth (LOX IMVI melanoma): -60% (active) | growth (SK-MEL-28 melanoma): -29.5% (active)

O=C(Nc1ccccc1)Nc1ncnc2c1ncn2-c1ccc(Cl)cc1
growth (HCT-15 colon): 79% | growth (HT29 colon): 80.4% | growth (SNB-75 CNS): 44.3% | growth (SNB-19 CNS): 97.1% | growth (U251 CNS): 77.6% | growth (PC-3 prostate): 104% | growth (SK-MEL-5 melanoma): 94.9% | growth (UACC-62 melanoma): 89.3% | growth (LOX IMVI melanoma): 91.9% | growth (SK-MEL-28 melanoma): 95.5%

C=CCSc1nnc(NC(=O)CCl)s1
growth (HCT-15 colon): 89.7% | growth (HT29 colon): 110% | growth (SNB-75 CNS): 103% | growth (SNB-19 CNS): 89.8% | growth (U251 CNS): 92% | growth (PC-3 prostate): 103% | growth (SK-MEL-5 melanoma): 88% | growth (UACC-62 melanoma): 88.8% | growth (LOX IMVI melanoma): 7.79% (active) | growth (SK-MEL-28 melanoma): 99%

COc1cc2c(c(OC)c1OC)CCC(c1cccc(NC(=O)c3ccc(Br)cc3)c1)O2 (stereo not given)
growth (HCT-15 colon): 85.2% | growth (HT29 colon): 77.4% | growth (SNB-75 CNS): 86% | growth (SNB-19 CNS): 86% | growth (U251 CNS): 90% | growth (PC-3 prostate): 60.5% | growth (SK-MEL-5 melanoma): 71.4% | growth (UACC-62 melanoma): 60.6% | growth (LOX IMVI melanoma): 90.4% | growth (SK-MEL-28 melanoma): 89.7%

CN(c1cc2ncc(=O)[nH]c2cc1NC(N)=NCc1ccc(Cl)cc1)C1CCCCC1
growth (HCT-15 colon): 99.9% | growth (HT29 colon): 22.7% | growth (SNB-75 CNS): 58.2% | growth (SNB-19 CNS): 63.5% | growth (U251 CNS): -4.07% (active) | growth (PC-3 prostate): 64.3% | growth (SK-MEL-5 melanoma): 71.5% | growth (UACC-62 melanoma): 72.3% | growth (LOX IMVI melanoma): -45.6% (active) | growth (SK-MEL-28 melanoma): 52.8%

Cc1c(O)cc(-c2cnc(Nc3ccccc3)s2)c(O)c1C
growth (HCT-15 colon): 92.2% | growth (HT29 colon): 109% | growth (SNB-75 CNS): 104% | growth (SNB-19 CNS): 106% | growth (U251 CNS): 100% | growth (PC-3 prostate): 76% | growth (SK-MEL-5 melanoma): 93.4% | growth (UACC-62 melanoma): 78.1% | growth (LOX IMVI melanoma): 78.3% | growth (SK-MEL-28 melanoma): 104%

COc1ccc2c(c1)N(CCO)C1=C(C(=O)OC1)C2c1cccc(F)c1 (stereo not given)
growth (HCT-15 colon): 7.3% (active) | growth (HT29 colon): 3.98% (active) | growth (SNB-75 CNS): 35.7% | growth (SNB-19 CNS): 27.8% | growth (U251 CNS): 16.9% | growth (PC-3 prostate): 25.6% | growth (SK-MEL-5 melanoma): 12.3% | growth (UACC-62 melanoma): 40% | growth (LOX IMVI melanoma): 27.5% | growth (SK-MEL-28 melanoma): 47.9%

O=[N+]([O-])c1ccc(O)cc1Br
growth (HCT-15 colon): 101% | growth (HT29 colon): 92.6% | growth (SNB-75 CNS): 92.7% | growth (SNB-19 CNS): 98.6% | growth (U251 CNS): 103% | growth (PC-3 prostate): 88.8% | growth (SK-MEL-5 melanoma): 93.3% | growth (UACC-62 melanoma): 105% | growth (LOX IMVI melanoma): 95.4% | growth (SK-MEL-28 melanoma): 109%

CC1=C([Se]CC(OC(=O)CC[Se]c2ccccc2)C(=O)NC(C)(C)C)C(=O)c2ccccc2C1=O (stereo not given)
growth (HCT-15 colon): 4.43% (active) | growth (HT29 colon): 5.28% (active) | growth (SNB-75 CNS): -89.2% (active) | growth (SNB-19 CNS): -88.1% (active) | growth (U251 CNS): -36% (active) | growth (PC-3 prostate): -36% (active) | growth (SK-MEL-5 melanoma): -97.4% (active) | growth (UACC-62 melanoma): -76.4% (active) | growth (LOX IMVI melanoma): -0.738% (active) | growth (SK-MEL-28 melanoma): -92.2% (active)
